# Measured values: the supplement of paper PMC8371130
# Counter-ions that a name gives are not always drawn.
# System: HL-1
# Test: relative cell viability (CellTiter-Glo) vs DMSO control (% of DMSO control); higher = more viable cells
# How it was run: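 Compounds at 40, 200, 1000 or 5000 nM in 0.01% DMSO were added to HL-1 mouse atrial cardiomyocytes plated at 1000 cells per well in 384-well plates. The next day, cells were exposed to 1% O2 for 48 h and then reoxygenated for 24 h, or left in normoxia for the same time. Viability was read with CellTiter-Glo luminescence and normalised to vehicle-treated controls.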
# [1] = oxygen condition: hypoxia 48 h (1% O2) + reoxygenation 24 h, 40 nM
# [2] = oxygen condition: hypoxia 48 h (1% O2) + reoxygenation 24 h, 200 nM
# [3] = oxygen condition: hypoxia 48 h (1% O2) + reoxygenation 24 h, 1000 nM
# [4] = oxygen condition: hypoxia 48 h (1% O2) + reoxygenation 24 h, 5000 nM
# [5] = oxygen condition: normoxia 72 h, 40 nM
# [6] = oxygen condition: normoxia 72 h, 200 nM
# [7] = oxygen condition: normoxia 72 h, 1000 nM
# [8] = oxygen condition: normoxia 72 h, 5000 nM
Structure (SMILES),relative cell viability [1],relative cell viability [2],relative cell viability [3],relative cell viability [4],relative cell viability [5],relative cell viability [6],relative cell viability [7],relative cell viability [8]
Cc1c(O)c(=O)ccn1C [Deferiprone],108,102,102,112,100,102,107,111
COc1cc([C@@H]2c3cc4c(cc3[C@@H](O[C@@H]3O[C@@H]5CO[C@@H](C)O[C@H]5[C@H](O)[C@H]3O)[C@H]3COC(=O)[C@H]23)OCO4)cc(OC)c1O [Etoposide],85.7,67.1,46.6,19.1,91.3,60.8,40,13.9
CCCOc1ccc(C(=O)OCCN(CC)CC)cc1N [Proparacaine HCl],88.3,98.9,97.8,107,103,92.4,78.4,106
C#C[C@]1(O)CC[C@H]2[C@@H]3CCc4cc(O)ccc4[C@H]3CC[C@@]21C [Ethinyl Estradiol],104,104,105,107,107,105,108,110
CN1CCCCC1CCN1c2ccccc2Sc2ccc([S+](C)[O-])cc21 (stereo unspecified) [Mesoridazine Besylate],108,106,105,113,97,102,117,115
COc1ccc(C[C@@H]2c3cc(OC)c(OC)cc3CC[N@+]2(C)CCC(=O)OCCCCCOC(=O)CC[N@@+]2(C)CCc3cc(OC)c(OC)cc3[C@H]2Cc2ccc(OC)c(OC)c2)cc1OC [Cisatracurium besylate],108,100,107,109,105,103,109,128
O=NO [Sodium nitrite],109,110,116,122,109,116,107,114
CCOC(=O)[C@H](CCc1ccccc1)N[C@H]1CCCN2CCC[C@@H](C(=O)O)N2C1=O [Cilazapril monohydrate],97.6,97.3,94.1,113,105,106,98.7,115
O=c1oc2cc(O)ccc2s1 [Tioxolone],106,104,108,110,107,109,113,106
COc1cc(OC)c(C(=O)CCCN2CCCC2)c(OC)c1 [Buflomedil HCl],101,99.7,100,114,108,103,105,114
Cc1ncc(CO)c(CO)c1O [Pyridoxine hydrochloride],102,101,103,109,99.7,100,103,114
CC(=O)OCC(=O)[C@@]12OC(C)(C)O[C@@H]1C[C@H]1[C@@H]3C[C@H](F)C4=CC(=O)C=C[C@]4(C)[C@@]3(F)[C@@H](O)C[C@@]12C [Fluocinonide],93.4,91.8,89.8,99,92.3,88.7,89.5,91.2
Clc1ccc(COC(Cn2ccnc2)c2ccc(Cl)cc2Cl)c(Cl)c1 (stereo unspecified) [Miconazole],96.8,99.4,98.3,104,101,101,101,106
COC(=O)[C@H]1[C@H]2C[C@@H]3c4[nH]c5cc(OC)ccc5c4CCN3C[C@H]2C[C@@H](OC(=O)c2cc(OC)c(OC)c(OC)c2)[C@@H]1OC [Reserpine],112,106,107,110,102,103,103,113
CC(=O)Oc1cc2c(s1)CCN(C(C(=O)C1CC1)c1ccccc1F)C2 (stereo unspecified) [Prasugrel],115,104,106,110,106,105,122,120
Nc1[nH]cnc2ncnc1-2 [Adenine hydrochloride],108,105,104,110,100,96.4,103,107
C[C@@H]1CCN(C(=O)CC#N)C[C@@H]1N(C)c1ncnc2[nH]ccc12 [Tofacitinib citrate],97,104,100,107,106,102,98.7,103
OCCOCCN1CCN(C(c2ccccc2)c2ccc(Cl)cc2)CC1 (stereo unspecified) [Hydroxyzine 2HCl],104,107,109,114,102,107,105,109
CC(=O)Oc1ccccc1C(=O)O [Aspirin],94,101,90.7,110,95.4,105,93.6,122
CCN(CC)CCNC(C(=O)OCCC(C)C)c1ccccc1 (stereo unspecified) [Camylofin Chlorhydrate],108,103,106,109,101,100,103,110
COc1cc(Nc2c(C#N)cnc3cc(OCCCN4CCN(C)CC4)c(OC)cc23)c(Cl)cc1Cl [Bosutinib],103,104,107,121,110,125,107,116

Structure (SMILES),relative cell viability [1],relative cell viability [2],relative cell viability [3],relative cell viability [4],relative cell viability [5],relative cell viability [6],relative cell viability [7],relative cell viability [8]
CC(C)(CO)[C@@H](O)C(=O)NCCC(=O)O [Pantothenic acid],100,103,104,108,100,101,99.5,106
Cc1ccc(S(=O)(=O)NC(=O)NN2CC3CCCC3C2)cc1 (stereo unspecified) [Gliclazide],104,110,111,104,112,113,118,112
Cc1ncc([N+](=O)[O-])n1CC(O)CCl (stereo unspecified) [Ornidazole],106,109,123,115,108,108,103,117
C[N+](C)(C)CC(O)CC(=O)[O-] (racemic) [DL-Carnitine hydrochloride],100,95.2,97.2,107,104,102,103,91.5
COc1ccc2c(c1OC)C(=O)O[C@@H]2[C@H]1c2c(cc3c(c2OC)OCO3)CCN1C [Noscapine HCl],97.5,98,99.1,103,94.9,106,104,109
CC(=O)OCC(=O)[C@H]1CC[C@H]2[C@@H]3CCC4=CC(=O)CC[C@]4(C)[C@H]3CC[C@]12C [Deoxycorticosterone acetate],103,99.4,101,108,95.4,103,102,107
CC(C)(C)CC(C)(C)c1ccc(OCCOCC[N+](C)(C)Cc2ccccc2)cc1 [Benzethonium chloride],102,94.7,75.7,17.6,97.9,93.1,66.7,18
CCc1c2c(nc3ccc(OC(=O)N4CCC(N5CCCCC5)CC4)cc13)-c1cc3c(c(=O)n1C2)COC(=O)[C@]3(O)CC [Irinotecan],99.9,90.1,51.8,28.7,95.2,83.4,64.9,22.8
CCC(C)(C)C(=O)O[C@H]1C[C@@H](C)C=C2C=C[C@H](C)[C@H](CC[C@@H]3C[C@@H](O)CC(=O)O3)[C@H]21 [Simvastatin],109,108,99.2,3.87,111,103,50.4,2.69
COC(c1ccccc1)(c1ccccc1)[C@H](Oc1nc(C)cc(C)n1)C(=O)O [Ambrisentan],105,97.3,109,105,95.1,94,102,99.8
Clc1ccc2c(c1)CCc1cccnc1C2=C1CCNCC1 [Desloratadine],92.5,109,102,97,105,97.5,104,103
Cc1cccc(CN2CCN(C(c3ccccc3)c3ccc(Cl)cc3)CC2)c1 (stereo unspecified) [Meclizine 2HCl],101,108,98.5,107,101,109,111,103
CC(C)(C)c1ccc(C(O)CCCN2CCC(C(O)(c3ccccc3)c3ccccc3)CC2)cc1 (stereo unspecified) [Terfenadine],89,102,94.4,79.4,97.4,91.5,76.7,79.7
CCN(CC)CCOC(=O)C(c1ccccc1)c1ccccc1 [Adiphenine HCl],99.1,94.2,102,108,101,97.4,101,110
O=C(O)c1ccc(-n2nc(-c3ccccc3O)nc2-c2ccccc2O)cc1 [Deferasirox],93.2,100,99.7,88.1,97,104,94.3,42.9
C[C@]12CC[C@@H]3c4ccc(O)cc4C[C@@H](CCCCCCCCC[S+]([O-])CCCC(F)(F)C(F)(F)F)[C@H]3[C@@H]1CC[C@@H]2O (stereo partly specified) [Fulvestrant],102,113,110,122,111,117,122,135
Cc1cnc(C(=O)NCCc2ccc(S(=O)(=O)NC(=O)NC3CCCCC3)cc2)cn1 [Glipizide],109,108,108,109,106,97.1,106,110
O=C1c2ccccc2C(=O)C1c1ccccc1 [Phenindione],97,105,95.1,113,108,107,102,108
CC(C)NCC(O)COc1ccc(CCOCC2CC2)cc1 (stereo unspecified) [Betaxolol hydrochloride],107,104,106,79.8,105,106,86.5,69.3
O=C1C(O)=C([C@H]2CC[C@H](c3ccc(Cl)cc3)CC2)C(=O)c2ccccc21 [Atovaquone],98.8,103,113,112,98.2,104,98.5,115
C=C1/C(=C\C=C2/CCC[C@]3(C)[C@@H]([C@H](C)/C=C/[C@H](C)C(C)C)CC[C@@H]23)C[C@@H](O)C[C@@H]1O [Doxercalciferol],89.5,88,93.7,88.7,106,99,103,52.4
